From PubChem BioAssay
Only some compounds are listed: those with a hit (about 2.4% of all), similar ones and a draw of the others.
ATXN2 expr inh: inhibitors of ATXN2 expression; HEK-293 ATXN2-luciferase reporter, luminescence, 24 h; hit rate 0.72% among 360,000; Potency, µM (highest dose often 57 µM), for the others: at the highest dose activity change, negative = inhibition, hits mostly inhibitors; note: % is set by controls: 0 for no effect and ±100 for the full control effect; nearly all actives have a fitted effect of over 55% in size
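qHTS (up to 57 uM final) was run with 24 h compound exposure of reporter cells at 37 °C. Each well was multiplexed: SteadyGlo luminescence measured ATXN2-luciferase expression after a fluorogenic Gly-Phe-AFC viability readout (25 uM final).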
HepG2 tox: counter-screen for TGF-b inhibitors: cytotoxicity in HepG2 cells. Potency, µM (series often up to 46.1 µM), without a hit: top-dose activity change, negative = cytotoxicity, hits mostly cytotoxic. hit rate 0.76% among 410,000. HepG2 CAGA-GFP viability, ATP luminescence, 18 h
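CellTiter-Glo luminescence gave cytotoxicity after 18 hours at 37 degrees C. The cells were HepG2 CAGA-GFP in 1% FBS DMEM, stimulated with 500 pg/mL TGF-beta after compound addition. %Activity was normalised to no-cell wells (complete cell-killing) and DMSO (no toxicity), and curves were fitted and classified.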
Apoferritin bind: binds horse apoferritin like a general anesthetic; P02791; apoferritin/1-aminoanthracene competitive binding, fluorescence; Potency, µM (titrated, usually from 77.5 µM), without a hit: at the highest dose activity change, negative = displacement, most hits filed as inhibitors; hit rate 0.074% among 350,000; note: % is set by controls: 0 for no effect and ±100 for the full control effect; nearly all actives have a fitted effect of over 20% in size
Target sequence (P02791 2-175 limits assumed): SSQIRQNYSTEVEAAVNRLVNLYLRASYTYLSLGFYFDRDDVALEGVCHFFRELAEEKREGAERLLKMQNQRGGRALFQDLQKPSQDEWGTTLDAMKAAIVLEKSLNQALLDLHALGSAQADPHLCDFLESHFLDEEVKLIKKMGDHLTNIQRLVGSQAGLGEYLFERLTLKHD
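Concentration-response curves derived by four-parameter Hill fitting of normalized fluorescence, where compounds displaced 1-AMA from 10 uM horse apoferritin following a brief 10 min room-temperature incubation; propofol titration acted as positive control.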
TGFb SMAD3 inh: inhibitors of TGF-b signaling | Potency, µM (doses to about 46.1 µM), for the others: top-dose activity, negative = inhibition, actives largely listed as inhibitors | HepG2 CAGA-GFP TGF-b/SMAD3 reporter, GFP fluorescence, 18 h; TGF-beta stimulated, 500 pg/mL final | hit rate 1.2% among 410,000; note: % is set by controls: 0 for no effect and ±100 for the full control effect; nearly all actives have a fitted effect of over 65% in size
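Smad-responsive CAGA-GFP expression was quantified in HEPG2 cells exposed to compounds and 500 pg/mL final TGF-beta for 18 h at 37 degrees C; unstimulated wells defined full inhibition.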
S2 tox: reduces viability in counter-screen for ATXN expression inhibitors | AID 651635 | hit rate 0.49% among 400,000 | Potency, µM (top dose mostly 56.7 µM), hits mostly cytotoxic | S2 cells (HEK-293 line with an ATXN2-luciferase reporter) viability, CellTiter-Fluor protease fluorescence, 24 h; note: nearly all actives have a fitted effect of over 40% in size
Active calls of the source: *; i = inactive; u = inconclusive; x = not tested or not shown; ! = not confirmed by another sample. Calls come from the whole dose curve; as a rule, active = well fitted curve in the direction sought with a large enough effect; inconclusive = small, poorly fitted or top-dose-only effect, or another doubt; inactive = no such curve, though single readings can be large; an effect the other way counts as inactive or inconclusive. Potency is the fitted concentration of half-maximal effect.

SMILES	ATXN2 expr inh	HepG2 tox	Apoferritin bind	TGFb SMAD3 inh	S2 tox
Cc1csc(NC(=O)c2sc3nc4c(c(C(F)(F)F)c3c2N)CCC4)n1	0.0968µM*	x	x	x	x
CCN1CCc2c(C#N)c(N3CCCCC3)nc(NCc3ccccc3)c2C1	-31.0%	12.6µM*	63.5%	22.4µM*	u
Cc1cc(C(=O)NNS(=O)(=O)c2cc(C(=O)O)ccc2Cl)c(C)n1-c1ccccc1	-0.4%	6.2%	x	-1.6%	i
C=C1CC(COc2cc(=O)oc3ccccc23)(c2ccccc2)OC1=O (stereo not drawn)	u	6.31µM*	x	5.01µM*	x
COc1cccc(CN2C(=O)NC(C)(C3CCN(Cc4ccc(C)o4)CC3)C2=O)c1OC (stereo not drawn)	x	x	x	x	i
CC(C)(C)n1ncc2c(=O)n(Cc3ccc(Cl)c(F)c3)cnc21	x	5.0%	x	10.0%	x
CCN(CC)c1ccc(CNc2ccc3c(c2)ncn3CC)cc1	-20.1%	-9.0%	-9.9%	1.0%	u
CN(C)c1ccc(C=O)cc1Cl	x	2.5%	x	-2.9%	x
CCOC(=O)N1CCN(/[N+]([O-])=N/OCOC)CC1	x	1.6%	x	-4.5%	x
CCN(CC)CCNc1ccc(C)c2sc3ccc(O)cc3c(=O)c12	u	14.1µM*	x	u	x
O=C(CSc1nc(Nc2ccc(F)cc2)c2ccccc2n1)c1ccc(F)cc1	x	-24.1%	u	-4.5%	x
C=C1CC(Cn2cc(Br)c(=O)[nH]c2=O)(c2ccc(-c3ccccc3)cc2)OC1=O (stereo not drawn)	28.2µM*	7.08µM*	x	4.47µM*	u
O=C1CCC[C@@H]2CC(N(Cc3cc4ccccc4s3)c3ccccc3)C[C@@H]3CCN1[C@H]23 (stereo partly drawn)	x	21.5%	x	-6.6%	x
Cc1cccc(C)c1OCC(=O)N[C@@H](Cc1ccccc1)[C@@H](O)C[C@H](Cc1ccccc1)NC(=O)[C@H](C(C)C)N1CCCNC1=O	u	-8.2%	x	12.6µM*	31.6µM*
COc1ccc(CCCNC(=O)C2Cc3c(-c4ccccc4)ccnc3O2)cc1 (stereo not drawn)	u	-32.1%	x	u	17.8µM*
CC1=C(C(=O)N(C(C)C)C(C)C)CC(CC(=O)NCCCCc2ccccc2)C(=O)N1Cc1ccccc1 (stereo not drawn)	0.0%	-33.7%	x	u	u
N=C(N)SCc1cn(-c2ccccc2)nc1-c1ccc(Br)cc1	u	11.2µM*	-13.2%	u	u
COC(=O)c1cc(=O)n(-c2ccccc2)c(=Nc2ccccc2)s1	u	-60.4%	-4.3%	17.8µM*	u
Cc1ccnc(Nc2nc(-c3ccc(O)c(O)c3)cs2)c1	26.2%	-41.3%	-13.5%	14.1µM*	u
CSC(SC)=C(C#N)C(=O)c1ccccc1	22.4µM*	-133.6%	-2.6%	u	x
COC(=O)N1CC=CC1(C)C(=O)NCC1CC1 (stereo not drawn)	x	x	-9.7%	x	x
COc1ccc(C(CCN2CCCC(C)C2)c2c(OC)cc(OC)c3c(-c4ccccc4)cc(=O)oc23)cc1 (stereo not drawn)	u	-44.4%	-20.7%	u	x
COc1ccc(OC)c(N(C)S(=O)(=O)c2cc3c(cc2C)NC(=O)CO3)c1	-7.8%	-30.9%	-21.6%	-8.5%	i
O=C(COc1ccccc1)N/N=C/c1ccc([N+](=O)[O-])o1	x	11.2µM*	-10.8%	11.2µM*	u
O=C(CC1(O)C(=O)N(CCc2ccccc2)c2ccc(Br)cc21)c1ccccc1 (stereo not drawn)	-18.2%	-104.8%	-11.9%	u	i
SMILES	ATXN2 expr inh	HepG2 tox	Apoferritin bind	TGFb SMAD3 inh	S2 tox
COc1ccc(-c2cc3nc[nH]c(=O)c3s2)cc1	12.4%	-24.2%	6.6%	-9.3%	i
COc1ccc(CNC(=O)CN(C(=O)c2csnn2)c2cccc(C(C)=O)c2)cc1	9.8%	-0.2%	5.3%	21.2%	i
Cn1nc(-c2ccccn2)nc2c(=O)n(C)c(=O)nc1-2	u	2.82µM*	-3.4%	2.24µM*	x
Cc1noc(/C=C/c2cccs2)c1S(=O)(=O)N1CCC(C(=O)Nc2ccc(F)c(Cl)c2)CC1	x	-24.2%	-12.1%	6.31µM*	x
CCc1ccc(S(=O)(=O)/N=C2\C=C(Nc3ccc(C(=O)O)cc3)C(=O)c3ccccc32)cc1	u	-108.8%	-6.6%	15.8µM*	u
C[C@@H](O)[C@H]1C(=O)N2C(C(=O)O)=C([C@H]3CCCO3)S[C@H]12	1.9%	x	x	x	i
